Data from a collection of fitness landscapes (doi:10.1016/j.celrep.2020.107928).
The full ranking holds about 81,000 sequences; the median of “one-hybrid fitness for binding NBS DNA” is about -0.1, and the highest 2% start at about 0.36. This excerpt belongs to a sample that is enriched for the highest values.

B1: Caulobacter ParB omega fusion; a variant is named by its letters at X, in order, B8GW30 (parent)
chain: MESVVVGEPGMSEGRRGLGRGLSALLGEVDAAPAQAPGEQLGGSREAPIEILQRNPDQPRRTFREEDLEDLSNSIREKGVLQPILVRPSPDTAGEYQIVAGERAWRAAQRAGLKTVPIMVRELDDLAVLEIGIIENVQRADLNVLEEALSYKVLMEKFERTQENIAQTIGKSXSHVANXMRLLXLPDEVQSYLVSGELTAXHARAIAAAADPVALAKQIIEGGLSVRETEALARKAPNLSAGKSKGGRPPRVKDTDTQALESDLSSVLGLDVSIDHRGSTGTLTITYATLEQLDDLCNRLTRGI

Variants of: B1
Assay: one-hybrid fitness for binding NBS DNA (the Noc-binding site; scaled: cognate 1, non-cognate 0); higher = stronger binding
Conditions: with NBS DNA site
In short: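 In E. coli USO, a HIS3 reporter with its site placed 19 bp from the promoter was used to select Caulobacter ParB variants randomised at four specificity codons. Growth lasted 48 hours at 37°C on histidine-free M9 containing 0.1 mM IPTG and 5 mM 3-AT. Fitness was taken as the log change in variant-to-wild-type read ratio from Illumina sequencing of pre- and post-selection plasmids, rescaled between the non-cognate and cognate sites.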

one-hybrid fitness for binding NBS DNA, 0.433:
QRYY

one-hybrid fitness for binding NBS DNA, 0.556:
QRNY

one-hybrid fitness for binding NBS DNA, 0.417:
RMYT
CRKR

one-hybrid fitness for binding NBS DNA, 0.483:
RMST

one-hybrid fitness for binding NBS DNA, 0.699:
QRKY

one-hybrid fitness for binding NBS DNA, 0.22:
QCSY

one-hybrid fitness for binding NBS DNA, 0.452:
QLRH

one-hybrid fitness for binding NBS DNA, 0.348:
RMWT

one-hybrid fitness for binding NBS DNA, 0.435:
QQFT

one-hybrid fitness for binding NBS DNA, ≤ 0.2:
PHSL
GMRS
SYNI
EIAA
WPVG
AYDR
PHAW
RMSK
RMGF
RMQP
RMGK
RMQD
RMSG
NYTS
GQGC
AMCS
NVHT
RMPT
PILE
WLPE
CTVI
RAMV
RPCS
RMCD
RMCP
RKCP
RKCN
RTCP
IART
NTSG
NVYS
KVTC
QPTP
RWEY
ARSD
RCSW
RTAH
RTFN
RTAN
VCRV
RISE
TSIF
HHVS
SALW
HAHM
QQMD
QQMP
QQMN
QQMF
QQMK
TPTE
MRFN
SLPK
RCHW
TPGK
QQAD
DQFT
DRLH
NPTI
WVVG
ARKE
GRRW
PTWL
PTTT
ARAA
RHGE
QELE
DGQC
KKKY
RSWM
QSLY
QPCY
QCLY
QRPY
QSCY
HFFC
LYPV
TISM
AKHW
ALKD
SPCC
WADF
RNVM
SLWP
MHGS
FLKC
NLKN
QPSY
QPHY
QPGY
KKIT
QYVI
PAGP
AGDQ
RWTS
MTVE
MHPL
NLEL
YEAS
QSQY
NRKY
GKDL
ARSS
LLLY
CCKR
CRDR
CRVR
CRYR
SYHR
CIIR
QLHC
DTYG
LLQA
YPAF
QLYH
QLRP
EPSE
WYYR
QNWS
TTNM
AGGD
QTFK
QTFN
QTAP
QTAD
YQLR
LRHP
REPM
TKNF
SEEG
RPVT
RKVP
ILKV
VPFY
KPAR
DRFR
KCAR
NRFR

one-hybrid fitness for binding NBS DNA, 0.289:
QRDY
QRWY

one-hybrid fitness for binding NBS DNA, 0.482:
QQAT

one-hybrid fitness for binding NBS DNA, 0.401:
QTAH

one-hybrid fitness for binding NBS DNA, 0.691:
RKKT

one-hybrid fitness for binding NBS DNA, 0.553:
QRHY

one-hybrid fitness for binding NBS DNA, 0.521:
QRQY

one-hybrid fitness for binding NBS DNA, 0.297:
QCNY

one-hybrid fitness for binding NBS DNA, 0.633:
RMRT

one-hybrid fitness for binding NBS DNA, 0.339:
RTFS

one-hybrid fitness for binding NBS DNA, 0.508:
QRCY

one-hybrid fitness for binding NBS DNA, 0.391:
QTFS

one-hybrid fitness for binding NBS DNA, 0.383:
RMCS

one-hybrid fitness for binding NBS DNA, 0.347:
RMLT

one-hybrid fitness for binding NBS DNA, 0.584:
QQMR

one-hybrid fitness for binding NBS DNA, 0.3:
QCGY

one-hybrid fitness for binding NBS DNA, 0.469:
KRFR

one-hybrid fitness for binding NBS DNA, 0.242:
RKKQ

one-hybrid fitness for binding NBS DNA, 0.253:
RMIT

one-hybrid fitness for binding NBS DNA, 0.284:
QQAH

one-hybrid fitness for binding NBS DNA, 0.51:
QTAS

one-hybrid fitness for binding NBS DNA, 0.541:
KRAR

one-hybrid fitness for binding NBS DNA, 0.371:
RMQT

one-hybrid fitness for binding NBS DNA, 0.258:
QCHY

one-hybrid fitness for binding NBS DNA, 0.477:
QRSY

one-hybrid fitness for binding NBS DNA, 0.256:
QREY

one-hybrid fitness for binding NBS DNA, 0.467:
RTCS

one-hybrid fitness for binding NBS DNA, 0.222:
QQMH

one-hybrid fitness for binding NBS DNA, 0.432:
RMGT

one-hybrid fitness for binding NBS DNA, 0.571:
QRGY

one-hybrid fitness for binding NBS DNA, 0.271:
QRIY

one-hybrid fitness for binding NBS DNA, 0.265:
QCQY

one-hybrid fitness for binding NBS DNA, 0.525:
RKCS

one-hybrid fitness for binding NBS DNA, 0.46:
RCCS

one-hybrid fitness for binding NBS DNA, 0.586:
QLRS

one-hybrid fitness for binding NBS DNA, 0.548:
RTAR

one-hybrid fitness for binding NBS DNA, 0.233:
QTAM

one-hybrid fitness for binding NBS DNA, 0.718:
QRRY

one-hybrid fitness for binding NBS DNA, 0.373:
CRRR

one-hybrid fitness for binding NBS DNA, 0.319:
QLRN

one-hybrid fitness for binding NBS DNA, 0.227:
RKKG

one-hybrid fitness for binding NBS DNA, 0.441:
RTFR

one-hybrid fitness for binding NBS DNA, 0.344:
QRVY

one-hybrid fitness for binding NBS DNA, 0.234:
RTCH

one-hybrid fitness for binding NBS DNA, 0.447:
QRLY

one-hybrid fitness for binding NBS DNA, 0.343:
RSCS

one-hybrid fitness for binding NBS DNA, 0.217:
QTAN

one-hybrid fitness for binding NBS DNA, 0.499:
QQMT

one-hybrid fitness for binding NBS DNA, 0.512:
RKVT

one-hybrid fitness for binding NBS DNA, 0.252:
QLYS

one-hybrid fitness for binding NBS DNA, 0.368:
QQMS
